Results published in PubChem BioAssay (EPA / NIEHS).
Inconclusive results are not listed. Activity calls are given as the source filed them. Rule for the calls: active = hit-call score of the fitted dose curve at least 0.9, where 1 is the maximum; inconclusive = response in the unintended direction; inactive = score below 0.9.

Experiments:
[1] = TOX21_p53_BLA_p2_viability: Viability Assessment in the Tox21 HCT-116 p53 Agonism Beta-lactamase Assay, Phase 2 (AID 2283591);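 note: actives lower the ATP signal meaning cytotoxicity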
How it was run: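 Cytotoxicity readout: CellTiter-Glo ATP luminescence, 30 min at room temperature, after the beta-lactamase read. Cells were HCT116 exposed 16 h at 37C to compounds pin-transferred at 217-fold dilution from DMSO stocks.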

[2] = biological target: Cellular tumor antigen p53 (Homo sapiens) (UniProt P04637); assay: TOX21_p53_BLA_p2_ratio: Tox21 HCT-116 p53 Agonism Beta-lactamase Assay, Ratio, Phase 2 (AID 2283592)
Cellular tumor antigen p53 (Homo sapiens), sequence (P04637 whole entry, looked up): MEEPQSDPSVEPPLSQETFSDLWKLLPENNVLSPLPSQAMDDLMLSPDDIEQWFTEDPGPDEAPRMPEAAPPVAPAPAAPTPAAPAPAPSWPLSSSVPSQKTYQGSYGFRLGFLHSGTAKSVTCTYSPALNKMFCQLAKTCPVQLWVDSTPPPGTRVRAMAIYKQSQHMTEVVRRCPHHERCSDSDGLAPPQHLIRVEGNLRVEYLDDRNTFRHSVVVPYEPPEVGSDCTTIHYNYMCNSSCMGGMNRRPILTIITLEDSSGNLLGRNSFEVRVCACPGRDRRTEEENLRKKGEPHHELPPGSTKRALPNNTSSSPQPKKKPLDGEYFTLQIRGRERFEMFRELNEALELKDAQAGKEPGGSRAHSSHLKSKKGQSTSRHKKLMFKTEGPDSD
How it was run: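 First, HCT116 reporter cells settle for 5 h at 37C. Next, DMSO compound solutions are pinned in (217-fold dilution) and left 16 h. Finally, CCF4-AM substrate is loaded 2 h at room temperature and the 460/530 nm ratio read.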

[3] = biological target: Cellular tumor antigen p53 (Homo sapiens) (UniProt P04637); assay: TOX21_p53_BLA_p3_ratio: Tox21 HCT-116 p53 Agonism Beta-lactamase Assay, Ratio, Phase 3 (AID 2283596)
How it was run: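 Cells were seeded at 4000/well, rested 5 h at 37C, then dosed with DMSO compound solutions (217-fold dilution) for 16 h. CCF4-AM substrate was loaded for 2 h at room temperature, and the 460/530 nm emission ratio was fitted for gain of signal versus DMSO.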

[4] = TOX21_p53_BLA_p4_viability: Viability Assessment in the Tox21 HCT-116 p53 Agonism Beta-lactamase Assay, Phase 4 (AID 2283597);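 note: hits lower the luminescence signal meaning cytotoxicity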
How it was run: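 4000 HCT116 cells per well; 5 h attachment; compounds from DMSO, 217-fold dilution; 16 h at 37C. Then CCF4-AM, 2 h RT, followed by CellTiter-Glo, 30 min RT, luminescence. Decrease = cytotoxicity.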

[5] = biological target: Cellular tumor antigen p53 (Homo sapiens) (UniProt P04637); assay: TOX21_p53_BLA_p5_ratio: Tox21 HCT-116 p53 Agonism Beta-lactamase Assay, Ratio, Phase 5 (AID 2283599)
How it was run: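 Beta-lactamase reporter ratio (blue 460 nm over green 530 nm, 405 nm excitation) after 2 h CCF4-AM loading, in HCT-116 cells exposed 16 h at 37 C to compounds pinned at 217-fold dilution. Increases relative to DMSO baseline scored.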

[6] = TOX21_p53_BLA_p5_viability: Viability Assessment in the Tox21 HCT-116 p53 Agonism Beta-lactamase Assay, Phase 5 (AID 2283600)
How it was run: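 Decreased CellTiter-Glo luminescence denotes lost viability. Exposure: 16 h at 37C, 5% CO2, with compounds from DMSO stocks diluted 217-fold in wells of 4000 cells.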

[7] = TOX21_p53_BLA_p3_viability: Viability Assessment in the Tox21 HCT-116 p53 Agonism Beta-lactamase Assay, Phase 3 (AID 2283593);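 note: cells exposed to compound for 16 h before reading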
How it was run: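 Cellular ATP was quantified by CellTiter-Glo luminescence, read after 30 min at room temperature. Beforehand, HCT116 cells (4000/well) received compound 5 h post-seeding, 217-fold diluted from DMSO, then incubated 16 h at 37C.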

[8] = biological target: Cellular tumor antigen p53 (Homo sapiens) (UniProt P04637); assay: TOX21_p53_BLA_p4_ratio: Tox21 HCT-116 p53 Agonism Beta-lactamase Assay, Ratio, Phase 4 (AID 2283601)
How it was run: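 Signal is the blue/green (460nm/530nm) ratio of cleaved versus uncleaved CCF4-AM substrate, read after 2 h substrate loading. Cells were HCT116 carrying the p53-responsive beta-lactamase reporter, dosed 16 h at 37C, 5% CO2; CellTiter-Glo measured in parallel.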

Measured: outcome

CCC(=O)OC/C=C/c1ccccc1
inactive: [1] | [2] | [3] | [4] | [5]

CCOc1ccc2nc(N)sc2c1
inactive: [1] | [2] | [3] | [4] | [5] | [6]

CN(C)CCOC(c1ccc(Cl)cc1)c1ccccn1 (stereo not drawn)
inactive: [1] | [2] | [3] | [4] | [5]

C[C@@H]1O[C@@H](OC[C@H]2O[C@@H](Oc3c(-c4ccc(OCCO)c(OCCO)c4)oc4cc(OCCO)cc(O)c4c3=O)[C@H](O)[C@@H](O)[C@@H]2O)[C@H](O)[C@H](O)[C@H]1O
inactive: [1] | [2] | [3] | [4]

CCOC(=O)[C@H](CCc1ccccc1)N[C@H]1CS[C@H](c2cccs2)CN(CC(=O)O)C1=O
inactive: [1] | [2] | [3]

CC1(C)CC(OC(=O)CCCCCCCCC(=O)OC2CC(C)(C)NC(C)(C)C2)CC(C)(C)N1
inactive: [1] | [2] | [3] | [4]

CCOc1ccc(O)cc1
inactive: [1] | [2] | [3]

CC(C)SCc1ccco1
inactive: [1] | [2] | [3] | [4] | [5]

CN=C(N)NC(=O)Nc1c(C)cccc1C
inactive: [1] | [2] | [3] | [4]

CC(=O)OCC(=O)[C@@]12OC3(CCCC3)O[C@@H]1C[C@H]1[C@@H]3CCC4=CC(=O)C=C[C@]4(C)[C@@]3(F)[C@@H](O)C[C@@]12C
inactive: [1] | [2] | [7] | [8]

CC(=O)Nc1ccc(N)cc1
inactive: [1] | [2] | [7] | [8]

C[C@]12CC[C@@H]3c4ccc(OS(=O)(=O)O)cc4CC[C@H]3[C@@H]1CCC2=O
inactive: [1] | [2] | [7] | [8]

OCC=CCO
inactive: [1] | [2] | [3] | [4] | [5]

Cc1nc2n(c(=O)c1CCN1CCC(c3noc4cc(F)ccc34)CC1)CCCC2
inactive: [1] | [2] | [3] | [4]

ClC(Cl)(Cl)c1ccc(C(Cl)(Cl)Cl)cc1
inactive: [1] | [2] | [3] | [4] | [5] | [6]

NS(=O)(=O)c1cc2c(cc1C(F)(F)F)NCNS2(=O)=O
inactive: [1] | [2] | [3] | [4] | [5] | [6]

NCc1ccccc1CC(=O)N[C@@H]1C(=O)N2C(C(=O)O)=C(CSc3nnnn3CC(=O)O)CS[C@H]12
inactive: [1] | [2] | [3] | [4] | [5] | [6]

CCCCNCCCC
inactive: [1] | [2] | [3] | [4] | [5] | [6]

CC(CNC(=O)c1cccnc1)NC(=O)c1cccnc1 (stereo not drawn)
inactive: [1] | [2] | [3]

Oc1cc(O)c2c(c1)O[C@H](c1ccc(O)c(O)c1)[C@H](O)C2
inactive: [1] | [2] | [3] | [4] | [5] | [6]

O=C(O)[C@@H]1C[C@H](CP(=O)(O)O)CCN1
inactive: [1] | [2] | [3] | [4] | [5]

O=Cc1ccc(Cl)c(Cl)c1
inactive: [1] | [2] | [3] | [4]

CC(=O)O[C@H]1C[C@@]2(C)[C@@H](C[C@@H](O)[C@H]3[C@@]4(C)CC[C@@H](O)[C@@H](C)[C@@H]4CC[C@@]32C)/C1=C(\CCC=C(C)C)C(=O)O
inactive: [1] | [2] | [3] | [4] | [5] | [6]

Clc1nnc(Cl)c2ccccc12
inactive: [1] | [2] | [3] | [4] | [5] | [6]

CCCCOC(=O)CC
inactive: [1] | [2] | [3] | [4] | [5] | [6]

CC(=O)Oc1cccc(O)c1
inactive: [1] | [2] | [3] | [4] | [5] | [6]

O=Cc1cccc(Br)c1
inactive: [1] | [2] | [3] | [4] | [5]

O=C(O)CCC(=O)c1ccc(-c2ccccc2)cc1
inactive: [1] | [2] | [3] | [4] | [5] | [6]

CC(=O)OCC(=O)[C@@]1(O)[C@H](OC(C)=O)C[C@H]2[C@@H]3CCC4=CC(=O)C=C[C@]4(C)[C@@]3(F)[C@@H](O)C[C@@]21C
inactive: [1] | [2] | [3] | [4]

CC(C)NC(=O)c1ccccc1N
inactive: [1] | [2] | [3] | [4] | [5] | [6] | [8]

C=CC1=C(C)C2=CC3=NC(=C(CC(=O)[O-])C4=NC(=C(C)C4=C([O-])[O-])C=c4[n-]c(c(C)c4CC)=CC1=N2)[C@@H](CCC(=O)[O-])[C@@H]3C.[Cu+2].[Na+].[Na+].[Na+]
inactive: [1] | [2] | [3] | [4] | [5] | [6] | [8]

Nc1ccc(Oc2ccc(Cl)cc2)cc1
inactive: [1] | [2] | [3] | [4] | [5] | [6] | [8]

O=S(=O)(O)C(F)(F)F
inactive: [1] | [2] | [3] | [4] | [5] | [6] | [8]

C=C1C[C@@]23CC[C@H]4[C@@](C)(CCC[C@@]4(C)C(=O)O[C@@H]4O[C@H](CO)[C@@H](O)[C@H](O)[C@H]4O)[C@@H]2CC[C@]1(O[C@@H]1O[C@H](CO)[C@@H](O)[C@H](O[C@@H]2O[C@H](CO)[C@@H](O)[C@H](O)[C@H]2O)[C@H]1O[C@@H]1O[C@H](CO)[C@@H](O)[C@H](O)[C@H]1O)C3
inactive: [1] | [2] | [3] | [4] | [5] | [6] | [8]

NCCCCCC(=O)O
inactive: [1] | [2] | [3] | [4] | [5] | [6] | [8]
